Reference: the supplement of paper PMC6555819

What was measured:
Test in all cases: PBM binding z-score (relative to random genomic background probes); higher = stronger binding; sequences stand for … in GC…GCGATTGACAGCGTAGAATGAAGG
[1] = tested on: FXR:RXRa (NR concentration 270 nM, RXRa partner concentration 90 nM)
Summary of the method: (§1)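 For binding z-scores, the reference was random background probes on custom Agilent 4×180K protein-binding microarrays. These arrays were incubated 1 h with ligand-free nuclear receptor dimers in PBS pH 7.4, 2% milk, 0.02% Triton X-100, 1 mM DTT, 0.2 mg/mL BSA and 0.4 mg/ml salmon testes DNA. Fluorescence was scanned after antibody detection of each partner (one per run) and regression-normalized.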

[2] = tested on: LXRa:RXRa (NR concentration 270 nM, RXRa partner concentration 90 nM)
Summary of the method: as §1

[3] = tested on: LXRa homodimer (NR concentration 270 nM)
Summary of the method: as §1

[4] = tested on: LXRb:RXRa (NR concentration 270 nM, RXRa partner concentration 90 nM)
Summary of the method: as §1

[5] = tested on: LXRb homodimer (NR concentration 270 nM)
Summary of the method: as §1

[6] = tested on: PPARa:RXRa (NR concentration 270 nM, RXRa partner concentration 90 nM)
Summary of the method: as §1

[7] = tested on: PPARg:RXRa (NR concentration 180 nM, RXRa partner concentration 90 nM)
Summary of the method: as §1

[8] = tested on: PPARg:RXRa 270nM:90nM, anti-RXR (NR concentration 270 nM, RXRa partner concentration 90 nM)
Summary of the method: as §1

[9] = tested on: PPARg:RXRa 30nM:10nM, anti-RXR (NR concentration 30 nM, RXRa partner concentration 10 nM)
Summary of the method: as §1

[10] = tested on: PPARg:RXRa 90nM:30nM, anti-RXR (NR concentration 90 nM, RXRa partner concentration 30 nM)
Summary of the method: as §1

[11] = tested on: PPARg:RXRa DBDmut IVT, anti-RXR (DBD mutation: RXRa K156A/R161A, NR concentration 270 nM, RXRa partner concentration 90 nM)
Summary of the method: as §1

[12] = tested on: PPARg:RXRa IVT, anti-PPARg (NR concentration 270 nM, RXRa partner concentration 90 nM)
Summary of the method: as §1

[13] = tested on: PPARg DBDmut:RXRa IVT, anti-PPARg (DBD mutation: PPARg1 K132A/R137A, NR concentration 270 nM, RXRa partner concentration 90 nM)
Summary of the method: as §1

[14] = tested on: PPARg DBDmut IVT, anti-PPARg (DBD mutation: PPARg1 K132A/R137A, NR concentration 270 nM)
Summary of the method: as §1

[15] = tested on: PPARg homodimer (NR concentration 180 nM)
Summary of the method: as §1

[16] = tested on: PXR:RXRa (NR concentration 270 nM, RXRa partner concentration 90 nM)
Summary of the method: as §1

[17] = tested on: PXR homodimer (NR concentration 270 nM)
Summary of the method: as §1

[18] = tested on: RARa:RXR (NR concentration 270 nM, RXRa partner concentration 90 nM)
Summary of the method: as §1

[19] = tested on: RARa homodimer (NR concentration 270 nM)
Summary of the method: as §1

[20] = tested on: RARb:RXRa (NR concentration 270 nM, RXRa partner concentration 90 nM)
Summary of the method: as §1

Row | Sequence | PBM binding z-score [1] | PBM binding z-score [2] | PBM binding z-score [3] | PBM binding z-score [4] | PBM binding z-score [5] | PBM binding z-score [6] | PBM binding z-score [7] | PBM binding z-score [8] | PBM binding z-score [9] | PBM binding z-score [10] | PBM binding z-score [11] | PBM binding z-score [12] | PBM binding z-score [13] | PBM binding z-score [14] | PBM binding z-score [15] | PBM binding z-score [16] | PBM binding z-score [17] | PBM binding z-score [18] | PBM binding z-score [19] | PBM binding z-score [20]
1 | CCTGCTAGCTCATGGTCAGCTAATCTACAGTATG | -0.461 | -0.418 | -0.46 | -0.626 | -0.239 | -0.737 | -0.225 | -0.822 | -0.885 | -0.895 | 0.183 | -0.609 | -0.471 | -0.109 | -0.356 | -0.641 | -0.376 | -0.681 | -0.182 | -0.0065
2 | ATATGTGGGTTACATCCGGGTCATTCAGGCTATG | 2.27 | 4.1 | 1.26 | 3.06 | 1.12 | 4.12 | 5.38 | 4.48 | 2.02 | 3.36 | 6.84 | 6.81 | 2.1 | 2.31 | 2.37 | 3.72 | 2.92 | 3.51 | 1.06 | 2.01
3 | CCGACTGGGGCAAGGTGACCATAACGCACAGCCA | -0.279 | -0.424 | -0.369 | -0.293 | -1.35 | 0.808 | 1.99 | 1.81 | -0.0516 | 0.949 | 2.69 | 3.79 | -0.323 | -0.812 | 0.0642 | -0.346 | -0.578 | -0.0197 | -0.0269 | 1.14
4 | GGCACGAGGGCAAAGTTGATAGCATCTGTCGACG | 1.44 | 1.01 | -0.378 | 0.776 | -0.874 | 3.29 | 6.13 | 6.24 | 4.26 | 6.86 | 2.51 | 2.98 | -0.61 | -0.775 | 0.977 | 1.11 | 0.289 | 1.56 | -0.644 | 2.54
5 | CCTGCTAGGTCATGGCCAGCTAATCTACAGTATG | 3.55 | 2.55 | 0.0955 | 1.76 | -0.401 | 3.99 | 2.7 | 3 | 0.634 | 2.16 | 4.25 | 3.91 | 0.0686 | -0.931 | 0.851 | 1.27 | -0.389 | 2.49 | -0.572 | 3.98
6 | TCTTGTAGTTCAAAGGTTAAGAAAGCCGAAGCCT | 4.09 | 4.39 | 1.23 | 3.51 | 0.628 | 5.16 | 7.14 | 7.29 | 7.28 | 7.39 | 1.69 | 2.84 | 0.125 | 1.99 | 1.87 | 4.59 | 0.443 | 6.25 | 0.439 | 3.36
7 | CGAGCTAGGTCATCCAGGACAGTGAATACATTGA | 4.29 | 2.49 | 0.492 | 1.96 | 0.0673 | 3.54 | 2.6 | 2.25 | 0.528 | 1.35 | 3.44 | 3.06 | 0.0496 | -0.51 | 1.51 | 1.88 | 0.935 | 2.15 | 0.298 | 3.85
8 | TCTAGTTGGTCACGGAGGTGACACACGACGGGTA | 1.04 | 0.805 | -0.0469 | 0.335 | 0.00515 | 1.43 | 1.64 | 1.98 | 2.83 | 2.24 | 2.02 | 3.37 | 1.22 | 0.542 | 1.15 | 0.71 | -0.119 | 0.781 | 0.338 | 1.82
9 | GATACAGGGTCACGGCCAGAGTACGCGTATTGAT | 7.54 | 5.1 | -0.0336 | 4.33 | -0.171 | 6.26 | 8.33 | 7.43 | 3.93 | 6.41 | 4.17 | 5.49 | 1.11 | 0.362 | 2.36 | 4.75 | 0.0972 | 6.41 | 0.744 | 4.89
10 | CGTCCAAGGTCAGAGAGGTCAGTGGATGCCGAGT | 6.14 | 5.17 | 3.43 | 4.38 | 0.285 | 4.94 | 3.46 | 4.26 | 1.09 | 2.58 | 2.81 | 3.74 | 0.146 | 0.0263 | 3.71 | 6.17 | 11.7 | 5.33 | 0.8 | 5.38
11 | ACTAGTTGGTCAGCGGAGGTCACACACAATTCGG | 2.84 | 3.44 | 3.05 | 3.15 | 0.932 | 3.52 | 1.91 | 2.26 | 1.3 | 1.68 | 1.63 | 2.75 | 1.36 | 0.469 | 3.06 | 4.99 | 1.8 | 4.46 | 1.6 | 3.59
12 | ATCGAAAGGCCGAGGTGAGTATAGAGAAAGGGAA | 0.0206 | -0.227 | -0.447 | -0.337 | -0.455 | -0.0261 | 0.313 | -0.133 | -0.0137 | -0.154 | -0.777 | 0.581 | -0.257 | 0.0911 | 0.14 | -0.348 | 0.0633 | 0.0364 | -0.273 | 1.53
13 | TATACAGGGTCAAAGGCCAGGGTACGAATGTCGA | 6.87 | 6.23 | 2.51 | 4.8 | 2.5 | 6.27 | 8.53 | 7.29 | 5.77 | 6.97 | 2.06 | 4.98 | 2.34 | 1.6 | 2.3 | 4.41 | 0.905 | 6.05 | 1.67 | 4.48
14 | AATACAGGGTCACTCGGCCAGAGTAGGTACGAAT | 6.58 | 5.13 | 1.19 | 4.06 | 1.03 | 5.6 | 6.87 | 5.81 | 2.53 | 4.66 | 3.09 | 5.09 | 2.08 | 1.63 | 2.92 | 3.49 | 0.336 | 4.66 | 0.723 | 4.39
15 | CCCACTGGGCCAAAGGTCATTGATTCCAATGCTC | 4.95 | 4.92 | 4.26 | 4.72 | 0.641 | 6.5 | 11.7 | 10.5 | 10.2 | 11 | 4.77 | 6.2 | 0.334 | -0.118 | 3.86 | 5.36 | 1.81 | 6.34 | 1.99 | 4.39
16 | GTACCAAGGGGAATAGGTCGTTGATGAGTAGGCG | -0.0504 | 0.00136 | -0.0435 | 0.269 | -0.418 | 1.3 | 0.915 | 1.15 | 0.0532 | 0.835 | -0.45 | 0.704 | -0.174 | -0.377 | 0.85 | 0.0913 | 0.00696 | 0.389 | 0.37 | 0.516
17 | CGGCCAAGGTCATAGGAGGTCAGTGAAGACAGAT | 7.73 | 7.58 | 4.26 | 6.03 | 0.344 | 5.82 | 5.92 | 5.6 | 2.38 | 4.77 | 2.94 | 4.46 | -0.828 | -0.774 | 4.97 | 6.76 | 3.6 | 5.88 | 1.82 | 5.29
18 | CGAACGAGAGCATGAGTTGATAGCAAATGCCGAT | -0.453 | -0.53 | -0.103 | -0.828 | -0.953 | -0.357 | 0.777 | 0.133 | -0.214 | -0.282 | -0.221 | -0.445 | 0.0684 | -0.174 | -0.221 | -0.273 | -0.148 | -0.442 | -0.33 | -0.53
